Data published in PubChem BioAssay (NCI).
Compounds without any hit were thinned out: in the full panel of roughly 83,000, 20% have a hit.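 A percent growth of 40 corresponds to 60% growth inhibition; 0 means no net growth; -100 means all cells died. Active threshold: below 10.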 Activity calls are given as the source filed them.

What follows are compounds tested on HL-60(TB) leukemia (assay: NCI-60 one-dose screen, 48 h (100 = growth as untreated, 0 = no growth, -100 = all killed)). Conditions: 10 µM unless noted.

| SMILES | growth |
| --- | --- |
| CN(C)c1ncc(/C=C2\SC(=S)N(Cc3ccccc3Cl)C2=O)s1 | 94% (inactive) |
| COCCNc1ccc2ncc(C#Cc3cncc(C(=O)Nc4ccc(CN5CCN(C)CC5)c(C(F)(F)F)c4)c3)n2n1 | 0.694% (active) |
| Cc1ccc2c(n1)C(=O)C(Cl)=C(Nc1ccc(C(F)(F)F)cc1)C2=O | 35.8% (inactive) |
| C#CCOc1ccc(C(Nc2cc(Cl)ccc2Cl)c2nnnn2C2CCCCC2)cc1 (centres undefined) | 88.4% (inactive) |
| Cc1ccc(CNS(=O)(=O)/N=C2\NC(=O)NC2=C(Cl)Cl)cc1 | 28.6% (inactive) |
| C=CC(=O)N1CCC=C(c2cc3c(N[C@H](C)c4ccccc4)ncnc3[nH]2)C1 | 72.4% (inactive) |
| C#C[C@]1(O)CC[C@H]2[C@@H]3CC=C4c5sc(Nc6ccncc6)nc5CC[C@]4(C)[C@H]3CC[C@@]21C | -24% (active) |
| C/C(=N\NC(N)=S)c1nnn(-c2ccc([N+](=O)[O-])cc2)c1C | 105% (inactive) |
| Fc1ccccc1/C=C(/C1=NCCN1)n1cnc2ccccc21 | 94.5% (inactive) |
| O=C(CSc1nc2ccccc2c(=O)n1-c1ccccc1)Nc1ccc(S(=O)(=O)Nc2nccs2)cc1 | 78.7% (inactive) |
| COc1ccc(CCN2C(=O)/C(=C/c3nc(CO)cs3)SC2=S)cc1 | 59.4% (inactive) |
| CNC(=O)c1cc(Oc2ccc3nc(NC(=O)c4cc(C)cc(C)c4)sc3c2)ccn1 | 70.4% (inactive) |
| Nc1c(C(=O)Nc2ccc(Cl)cc2)sc2nc(-c3cnccn3)cc(-c3cccs3)c12 | 58.3% (inactive) |
| Cc1ccc(NC(=O)c2ccc(CN3CCN(C)CC3)c(I)c2)cc1Oc1ccc(-c2[nH]nc3ncnc(N)c23)cc1 | 118% (inactive) |
